# Test results as given in PubChem BioAssay (Tox21).
# Values joined by “and” are separate entries in the source; they are usually repeats but may differ in a detail not shown here. Equal values may be shown once. Inconclusive results are not listed. Where a call stands in place of a potency, no number is given. Some structures have more than one record in an assay (separate samples or runs), and their calls can disagree. Active and inactive are the calls of the source. Unless noted, calls come from the whole dose curve; as a rule, active = well fitted curve in the direction sought with a large enough effect in the repeat runs; inconclusive = weak or mixed curves; inactive = no such curve, though single readings can be large; an effect the other way counts as inactive or inconclusive.
# Experiments:
# [1] = qHTS assay to identify small molecule agonists of the vitamin D receptor (VDR) signaling pathway - cell viability counter screen (AID 743224); note: series mostly up to about 63 µM; nearly all actives have a fitted effect of over 50% in size
# In short: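 Counter screen for cytotoxicity: VDR-bla cells at 2,000 cells/well, 16 h compound exposure, then CellTiter-Glo luminescence after the beta-lactamase measurement.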
# [2] = qHTS assay to identify small molecule antagonists of the vitamin D receptor (VDR) signaling pathway - cell viability counter screen (AID 743225); note: nearly all actives have a fitted effect of over 50% in size
# In short: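 VDR-bla HEK 293T cells, 4 h pre-incubation at 37C, then compound plus 1-alpha,25-dihydroxyvitamin D3 (3 nM final) for 16 h. After the beta-lactamase FRET read, CellTiter-Glo was added to the same wells; luminescence after 30 min at room temperature.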
# [3] = qHTS assay to identify small molecule agonists of the NFkB signaling pathway (AID 1159509; active = well fitted curve in the direction sought with a large enough effect in the signal ratio in the repeat runs, not every such curve was filed as active; the % refers to the signal ratio; note: series mostly up to about 61 µM)
# In short: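 Readout: FRET fluorescence, 405 nm excitation, 460/530 nm emission; beta-lactamase expression disrupts FRET. Cells: ME-180 stably carrying NF-kB-driven bla reporter. Compound exposure 5 hr, 37 C, 5% CO2.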
# [4] = qHTS assay to identify small molecule agonists of the NFkB signaling pathway - cell viability counter screen (AID 1159515; calls by dose curve; note: series mostly up to about 61 µM; nearly all actives have a fitted effect of over 55% in size)
# In short: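 Counter screen run alongside the NFkB-bla agonist assay: ME-180 reporter cells exposed to compounds for 5 hr, then lysed with CellTiter-Glo in the same wells. Luminescence, read after 30 min, reflects viable cells.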
# [5] = qHTS assay to identify small molecule agonists of the endoplasmic reticulum stress response signaling pathway (AID 1159516; active = well fitted activation curve with a large enough effect in the signal ratio in the repeat runs, not every such curve was filed as active; the % refers to the signal ratio)
# In short: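 For this screen, HeLa cells stably carrying beta-lactamase under the ER stress response element received test compounds, positive controls or DMSO for 5 hr at 37 C; B/G FRET substrate was then added and dual-wavelength emission recorded.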
# [6] = target: Nuclear receptor ROR-gamma (Homo sapiens) (UniProt P51449); test: qHTS assay to identify small molecule antagonists of the retinoid-related orphan receptor gamma (ROR-gamma) signaling pathway (AID 1159521;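 note: CHO cells with doxycycline inducible ROR-gamma driving an RORE luciferase reporter; top concentration of the series differs between compounds; nearly all actives have a fitted effect of over 50% in size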)
# In short: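 Tet-on RORγ CHO cells carrying a ROR response element–luciferase reporter were pretreated with compounds for 2 h, then induced with 1 uM (final) doxycycline hyclate for 16 h at 37 C. Antagonism was read as decreased ONE-Glo luminescence.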
# [7] = qHTS assay to identify small molecule agonists of the AP-1 signaling pathway - cell viability counter screen (AID 1159525; calls by dose curve; note: nearly all actives have a fitted effect of over 55% in size)
# In short: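 Same-well cytotoxicity counter screen of the Tox21 10K library in ME-180 cells. The readout is ATP-dependent luminescence after 5 h compound treatment. Data are normalised to DMSO and tetra n-octyl ammonium bromide controls.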
# [8] = qHTS assay to identify small molecule agonists of the AP-1 signaling pathway (AID 1159526; calls by dose curve)
# [9] = target: Retinoic acid receptor RXR-alpha (Homo sapiens) (UniProt P19793); test: qHTS assay to identify small molecule agonists of the RXR signaling pathway (AID 1159527; calls by dose curve; note: nearly all actives have a fitted effect of over 35% in size; note: potency is the fitted concentration of half-maximal effect)
# Retinoic acid receptor RXR-alpha (Homo sapiens), sequence (P19793 whole entry, looked up): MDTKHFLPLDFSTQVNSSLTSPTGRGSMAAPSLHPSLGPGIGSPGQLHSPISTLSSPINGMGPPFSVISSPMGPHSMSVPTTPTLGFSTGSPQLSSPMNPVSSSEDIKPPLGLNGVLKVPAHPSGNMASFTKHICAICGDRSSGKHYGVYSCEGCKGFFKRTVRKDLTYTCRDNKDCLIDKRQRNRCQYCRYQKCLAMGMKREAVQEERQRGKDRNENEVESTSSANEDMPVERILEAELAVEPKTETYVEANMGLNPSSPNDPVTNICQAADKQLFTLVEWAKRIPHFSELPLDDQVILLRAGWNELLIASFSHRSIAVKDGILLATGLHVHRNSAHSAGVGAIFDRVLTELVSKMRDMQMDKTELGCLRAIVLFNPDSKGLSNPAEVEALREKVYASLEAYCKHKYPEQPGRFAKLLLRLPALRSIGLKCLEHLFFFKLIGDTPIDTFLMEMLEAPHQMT
# In short: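 GeneBLAzer RXR-alpha-UAS-bla HEK 293T cells in medium with 2% charcoal-stripped FBS, pre-incubated 5 hr at 37 C, then exposed to compounds 16 hr. Beta-lactamase reporter read by FRET substrate, 2 hr room temperature, 460/530 nm emission.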
# [10] = qHTS assay to identify small molecule agonists of the RXR signaling pathway - cell viability counter screen (AID 1159529); note: series mostly up to about 77 µM; nearly all actives have a fitted effect of over 50% in size
# In short: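 RXR-alpha-UAS-bla HEK 293T cells in medium with 2% charcoal-stripped FBS were preincubated 5 hr, then exposed to compounds for 16 hr at 37 C. Viability was read as CellTiter-Glo luminescence after 30 min at room temperature.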
# [11] = qHTS assay to identify small molecule antagonists of the retinoid acid receptor (RAR) signaling pathway - cell viability counter screen (AID 1159551); note: nearly all actives have a fitted effect of over 35% in size
# In short: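 Measured by luminescent ATP detection, viability reflects C3RL4 cells treated 6 h at 37 C with test chemicals in the presence of 1 uM (final) retinol.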
# [12] = qHTS assay to identify small molecule antagonists of the estrogen related receptor (ERR) signaling pathway from Tox21 library - cell viability counter screen (AID 1224834); note: nearly all actives have a fitted effect of over 30% in size
# In short: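 Seeded ERR cells were rested 6 h at 37 C/5% CO2 before compounds, positive and negative controls or DMSO were added. Incubation continued for 17.5 h, and viability was then quantified by CellTiter-Fluor fluorescence.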
# [13] = target: Luciferin 4-monooxygenase (Photinus pyralis) (UniProt P08659); test: qHTS assay to identify small molecule inhibitors of firefly luciferase (AID 1224835); note: nearly all actives have a fitted effect of over 25% in size; note: potency is the fitted concentration of half-maximal effect
# Luciferin 4-monooxygenase (Photinus pyralis), sequence (P08659 whole entry, looked up): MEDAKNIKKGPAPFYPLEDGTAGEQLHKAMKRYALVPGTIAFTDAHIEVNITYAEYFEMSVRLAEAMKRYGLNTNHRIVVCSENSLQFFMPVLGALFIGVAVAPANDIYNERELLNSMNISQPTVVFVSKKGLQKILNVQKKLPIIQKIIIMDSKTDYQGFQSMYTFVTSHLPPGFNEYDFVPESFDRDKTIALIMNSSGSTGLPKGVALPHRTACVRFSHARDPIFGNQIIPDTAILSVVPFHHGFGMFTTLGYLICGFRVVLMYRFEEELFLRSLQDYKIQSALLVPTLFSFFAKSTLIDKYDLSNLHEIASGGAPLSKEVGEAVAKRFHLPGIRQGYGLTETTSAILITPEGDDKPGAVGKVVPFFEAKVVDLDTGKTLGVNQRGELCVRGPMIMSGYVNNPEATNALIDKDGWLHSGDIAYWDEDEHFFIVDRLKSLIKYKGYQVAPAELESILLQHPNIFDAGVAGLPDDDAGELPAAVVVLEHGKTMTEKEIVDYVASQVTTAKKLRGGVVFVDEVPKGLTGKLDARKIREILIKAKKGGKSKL
# In short: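 Biochemical qHTS: compounds run as interplate titrations against purified firefly enzyme, with D-luciferin and ATP each at its KM concentration. Light output recorded by CCD imaging.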
# [14] = qHTS assay to identify small molecule agonists of the constitutive androstane receptor (CAR) signaling pathway - cell viability counter screen (AID 1224836); note: series mostly up to about 92 µM; nearly all actives have a fitted effect of over 45% in size
# In short: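 HepG2 cells stably carrying hCAR and a CYP2B6-2.2kb reporter were plated 4 h, then given compounds at 15 concentrations plus PK11195 (final 0.75 uM). After 23 h at 37 C, viability was read by CellTiter-Fluor fluorescence.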
# [15] = qHTS assay to identify small molecule antagonists of the retinoic acid receptor (RAR) signaling pathway (AID 1159552; note: nearly all actives have a fitted effect of over 50% in size)
# In short: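 RARE-luc C3RL4 cells; cpds + 1 uM (final) retinol, 6 hr, 37 C/5% CO2; luciferase reagent, 30 min RT, luminescence readout. Inhibitors of retinol-driven signal scored.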
# [16] = qHTS assay to identify small molecule agonists of the retinoic acid receptor (RAR) signaling pathway (AID 1159553); note: potency is the fitted concentration of half-maximal effect
# In short: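 6 hr compound exposure (DMSO vehicle) of overnight-plated C3RL4 RARE-luc cells at 37 C; luminescence quantified after 30 min RT with luciferase reagent.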
# [17] = qHTS assay to identify small molecule antagonists of the estrogen related receptor (ERR) signaling pathway - cell viability counter screen (AID 1224818); note: series mostly up to about 46 µM
# In short: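 Compounds dissolved in DMSO were applied to ERR cells seeded at 2,000 per well 6 h earlier. Cell viability followed 17.5 h later via 30-min CellTiter-Fluor fluorescence.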
# [18] = qHTS assay to identify small molecule antagonists of the estrogen related receptor signaling pathway with the pleiotropic PPARgamma coactivator (PGC) cell viability counter screen (AID 1224822; note: series mostly up to about 46 µM)
# In short: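 Counter screen for cell viability: PGC/ERR cells, 6 h pre-incubation after plating, 17.5 h compound exposure at 37 C, fluorescence from CellTiter-Fluor after 30 min.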
# [19] = qHTS assay to identify small molecule antagonists of the retinoid-related orphan receptor gamma (ROR-gamma) signaling pathway - cell viability counter screen (AID 1159520); note: nearly all actives have a fitted effect of over 50% in size
# In short: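 Tet-on ROR gamma CHO cells were given compounds for 2 hr, then doxycycline hyclate at 1 uM final, and incubated 16 hr at 37 C. Viability was measured as ATP content by CellTiter-Glo luminescence.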
Structure (SMILES),Potency [1],outcome [2],outcome [3],outcome [4],outcome [5],Potency [6],Potency [7],outcome [8],Potency [9],Potency [10],outcome [11],Potency [12],Potency [13],Potency [14],Potency [15],Potency [16],outcome [17],outcome [18],Potency [19]
c1ccc(OCCOc2ccccc2)cc1,inactive,inactive,inactive,inactive,inactive,inactive,inactive,inactive,inactive,inactive,inactive,inactive,28.2 µM (active) and 35.6 µM (active),inactive,,,,,
O=C1CCC(N2C(=O)c3ccccc3C2=O)C(=O)N1 (stereo not given),inactive,inactive,inactive,inactive,inactive,,,inactive,inactive,inactive,inactive,inactive,inactive,inactive,inactive,inactive,inactive,inactive,
CC(=O)CC(=O)Nc1ccccc1C,inactive,inactive,inactive,inactive,inactive,,inactive,inactive,inactive,inactive,inactive,inactive,inactive,inactive,inactive,inactive,,,
Oc1cccc2ccccc12,inactive,inactive,inactive,inactive,inactive,inactive,inactive,inactive,inactive,inactive,inactive,inactive,,inactive,,,,,inactive
Cc1ccc(S(N)(=O)=O)cc1,inactive,inactive,inactive,inactive,inactive,,inactive,inactive,inactive,inactive,inactive,inactive,inactive,inactive,inactive,inactive,,,
OCc1cccnc1,inactive,inactive,,inactive,inactive,inactive,inactive,inactive,inactive,inactive,inactive,inactive,inactive,inactive,,,,,inactive
Cc1occc(=O)c1O,inactive,inactive,inactive,inactive,inactive,inactive,inactive,inactive,inactive and 12.9 µM (active),inactive,inactive,inactive,inactive,inactive,,,,,
O=S(=O)(O)c1ccc2ccccc2c1,inactive,inactive,inactive,inactive,inactive,,inactive,inactive,11 µM (active),inactive,inactive,inactive,inactive,inactive,,,,,inactive
CCCCCCCCCC,inactive,inactive,inactive,inactive,inactive,inactive,inactive,inactive,inactive,inactive,inactive,inactive,inactive,inactive,,,,,inactive
CCCSc1ccc2nc(NC(=O)OC)[nH]c2c1,inactive,inactive,inactive,inactive,inactive,inactive,inactive,inactive,,inactive,inactive,inactive,3.99 µM (active) and 4.36 µM (active),inactive,inactive,6.11 µM (active) and 21.1 µM (active),,,inactive
CCCCN(CCCC)CCCC,inactive,inactive,inactive,inactive,inactive,inactive,inactive,inactive,inactive,inactive,inactive,inactive,inactive,inactive,,,,,inactive
CCCCCCOCCO,inactive,inactive,inactive,inactive,inactive,,,inactive,inactive,inactive,inactive,inactive,inactive,inactive,inactive,inactive,,,inactive
O=C(O)c1ccc2c(c1)C(=O)OC2=O,inactive,inactive,inactive,inactive,inactive,,inactive,inactive,,inactive,inactive,inactive,inactive,inactive,inactive,inactive,,,inactive
OC[C@H]1O[C@@](CO)(O[C@H]2O[C@H](CO)[C@@H](O)[C@H](O)[C@H]2O)[C@@H](O)[C@@H]1O,inactive,inactive,inactive,inactive,inactive,inactive,,inactive,inactive,inactive,inactive,inactive,inactive,inactive,inactive,inactive,,,
C[Si](O[Si](C)(C)C)O[Si](C)(C)C,inactive,inactive,inactive,inactive,inactive,inactive,,inactive,inactive,inactive,inactive,inactive,inactive,inactive,,,,,
O=C(Oc1ccccc1)c1ccccc1,inactive,inactive,inactive,inactive,inactive,inactive,inactive,inactive,inactive,inactive,inactive,inactive,inactive and 71 µM (active),inactive,inactive,inactive,,,
O=S1(=O)CC=CC1,inactive,inactive,inactive,inactive,inactive,inactive,,inactive,inactive,inactive,inactive,inactive,inactive,inactive,inactive,inactive,,,inactive
C#CCN(C)Cc1ccccc1,inactive,inactive,inactive,inactive,inactive,,inactive,inactive,inactive,inactive,inactive,inactive,inactive,inactive,inactive,inactive,inactive,inactive,inactive
